Compound activity as filed in PubChem.
PrP 5UTR inh: suppresses PrP 5' UTR mRNA reporter expression | cell-based PrP 5' UTR mRNA reporter, plate reader | AID 488862 | 0.35% of 340,000 active | inhibition, % (concentration not given with the values); in the data active means inhibition above about 52%; further: 0 = median of the neutral control wells
SARS 3CLpro inh: SARS-CoV 3CLpro protease inhibition | recombinant SARS-CoV 3CLpro, quenched FRET peptide cleavage | 0.14% of 290,000 active | inhibition, % at 6 µM | P0C6X7 | AID 1706; in the data active means inhibition above about 12%
PrPC surface inh: inhibitors of human cell surface prion protein PrPC | inhibition, % at 13.8 µM | TR-FRET read-out | 0.43% of 370,000 active | P04156; in the data active means inhibition above about 24%; further: 0% = median of the test wells and 100% = reference compound wells
DUSP3 inh: DUSP3 (human) phosphatase inhibition; AID 1654; recombinant VHR phosphatase, pNPP absorbance; inhibition, % at 13.3 µM; 0.52% of 290,000 active; in the data active means inhibition above about 50%
Target sequence (P51452 whole entry, looked up): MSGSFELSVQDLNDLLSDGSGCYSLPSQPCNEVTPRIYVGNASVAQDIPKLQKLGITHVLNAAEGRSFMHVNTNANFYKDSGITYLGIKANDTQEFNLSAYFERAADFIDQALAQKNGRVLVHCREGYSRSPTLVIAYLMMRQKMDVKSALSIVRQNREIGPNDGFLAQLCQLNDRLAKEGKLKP
MazF activator: activators of E. coli MazEF toxin-antitoxin RNase; 0.32% of 350,000 active; FAM/BHQ RNA-DNA oligo cleavage fluorescence, 5 h; P0AE70; activation, % at 20 µM; in the data active means activation above about 50%
Target sequence (P0AE70 whole entry, looked up): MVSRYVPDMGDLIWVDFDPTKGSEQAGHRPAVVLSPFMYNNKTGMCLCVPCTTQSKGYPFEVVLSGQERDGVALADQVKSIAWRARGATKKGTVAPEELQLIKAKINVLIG
Mtb hypoxia rep: reduces hypoxia-regulated biosensor signal in M. tuberculosis; fluorescence inhibition, % (no concentration beside the values); M. tuberculosis hypoxia-regulated fluorescent reporter, fluorescence; AID 1159583; 0.1% of 300,000 active; in the data active means fluorescence inhibition mostly above about 23%, no sharp cut-off; inactive means mostly below about 17%
* marks the source's active call; other numbers are inactive results. Most compounds without a hit are left out; they make up all but 1.5% or so of the library.

How did NC(=O)C1=CC(C2CCCCC2)CC(OCCCCO)O1 (stereo unspecified) do in these assays?
Mtb hypoxia rep: 3

Results for CCOC(=O)NNC(=O)c1[nH]c2ccc(Br)cc2c1-c1ccccc1 ?
PrP 5UTR inh: -14; SARS 3CLpro inh: 2; PrPC surface inh: 5; DUSP3 inh: 55*; MazF activator: 5; Mtb hypoxia rep: -15

Results for COc1ccc(C2CC(c3ccc(Cl)cc3)Nc3nc(NC(=O)c4ccco4)nn32)cc1 (stereo unspecified) ?
PrP 5UTR inh: 6; SARS 3CLpro inh: -3; PrPC surface inh: 1; DUSP3 inh: 0; MazF activator: 160*

How did O=C1N(c2ccccc2)CC2C(c3ccccc3)C(c3ccccc3)N3CCCC123 (stereo unspecified) do in these assays?
PrPC surface inh: 2

What do the screens show for `COc1cccc2cc(-c3nc(-c4cccs4)cs3)c(=O)oc12`?
PrP 5UTR inh: -69; SARS 3CLpro inh: 5; PrPC surface inh: 0; DUSP3 inh: 0; MazF activator: 99*; Mtb hypoxia rep: 13

Results for Cc1cccc(NC(=S)NN=C2CC(C)(C)Oc3ccc(O)cc32)c1 ?
Mtb hypoxia rep: -11

Results for Cc1ccccc1C=CC1=NCCN1 ?
Mtb hypoxia rep: 5

What do the screens show for `CCS(=O)(=O)NCCc1cc2c(OC)ccc(OC)c2[nH]c1=O`?
PrP 5UTR inh: -22; SARS 3CLpro inh: 6; PrPC surface inh: 1; DUSP3 inh: 53*; MazF activator: -3

Results for COCCN1C(=O)NC(CCc2ccccc2)C(C(C)=O)C1C (stereo unspecified) ?
Mtb hypoxia rep: 13

Results for Cc1ccc2cc(C(c3nnnn3Cc3ccccc3)N3CCc4ccccc43)c(=O)[nH]c2c1C (stereo unspecified) ?
PrP 5UTR inh: -12; SARS 3CLpro inh: -4; PrPC surface inh: 26*; DUSP3 inh: -19; MazF activator: -16; Mtb hypoxia rep: 3

What do the screens show for `CCOc1cc(C(N)=O)cc(OCC)c1OCC`?
PrP 5UTR inh: -6; SARS 3CLpro inh: 7; PrPC surface inh: -6; DUSP3 inh: 11; MazF activator: 3; Mtb hypoxia rep: 15

How did Cc1ccc(S(=O)(=O)N2CCN(CC(=O)NN=Cc3cc([N+](=O)[O-])ccc3Cl)CC2)cc1 do in these assays?
Mtb hypoxia rep: 18

Results for COc1ccc(Nc2nc(-c3sc(C)nc3C)cs2)cc1 ?
PrP 5UTR inh: 37; SARS 3CLpro inh: -3; PrPC surface inh: 10; DUSP3 inh: 9; MazF activator: 1; Mtb hypoxia rep: 13

Results for COc1ccc2nc(SCC(=O)NC3CCCCC3)[nH]c2c1 ?
PrP 5UTR inh: -16; SARS 3CLpro inh: -4; PrPC surface inh: 2; DUSP3 inh: 58*; MazF activator: 6; Mtb hypoxia rep: 9

Results for CC1=C(C(=O)Nc2cccnc2)C(c2cccnc2)n2nc(-c3cccs3)nc2N1 (stereo unspecified) ?
PrP 5UTR inh: -6; SARS 3CLpro inh: -3; PrPC surface inh: -5; DUSP3 inh: 12; MazF activator: -4; Mtb hypoxia rep: 7

What do the screens show for `Cc1ccccc1OCC(=O)NCCNC(=O)c1ccccn1`?
PrP 5UTR inh: -13; SARS 3CLpro inh: -8; PrPC surface inh: 5; DUSP3 inh: 54*; MazF activator: 5; Mtb hypoxia rep: 15

Results for COc1cccc(N=Nc2ccc3ccccc3c2O)c1 ?
PrP 5UTR inh: -2; SARS 3CLpro inh: 3; PrPC surface inh: -2; DUSP3 inh: -4; MazF activator: 76*; Mtb hypoxia rep: 5

Results for O=C(NCC1CCCO1)c1sc2ccccc2c1Cl (stereo unspecified) ?
PrP 5UTR inh: -83; SARS 3CLpro inh: 0; PrPC surface inh: 9; DUSP3 inh: 21; MazF activator: 1; Mtb hypoxia rep: 12

How did COc1ccc2c(c1)C1C(CO2)C(c2ccccc2)[C@]2(C)C(=O)Nc3cc(Cl)ccc3C(=O)N12 (stereo partly specified) do in these assays?
Mtb hypoxia rep: 1

What do the screens show for `CCSc1ccc(C2C3C(=O)N(C)C(=O)C3[C@]3(C(=O)OC)CCCCN23)cc1` (stereo partly specified)?
Mtb hypoxia rep: 15

What do the screens show for `COc1ccc(CCN(C)Cc2c(O)ccc3ccccc23)cc1OC`?
PrP 5UTR inh: -29; SARS 3CLpro inh: 2; PrPC surface inh: -3; DUSP3 inh: 58*; MazF activator: -5; Mtb hypoxia rep: 0

How did Clc1cccc(C(Cc2nc3ccccc3[nH]2)=NNc2ccccc2)c1 do in these assays?
Mtb hypoxia rep: 8

What do the screens show for `Cn1c(/C(C#N)=C(\O)COc2ccc3ccccc3c2)nc2ccccc21`?
PrP 5UTR inh: -2; SARS 3CLpro inh: 7; PrPC surface inh: 3; DUSP3 inh: -5; MazF activator: 174*; Mtb hypoxia rep: 2

Results for COc1ccc(C(=O)N=C2SC3CS(=O)(=O)CC3N2c2ccccc2)cc1OC (stereo unspecified) ?
PrP 5UTR inh: -12; SARS 3CLpro inh: -6; PrPC surface inh: -7; DUSP3 inh: 52*; MazF activator: 3; Mtb hypoxia rep: 5

Results for COCCn1nnnc1CN(CCc1ccc(OC)c(OC)c1)Cc1cc2ccc(C)cc2[nH]c1=O ?
PrP 5UTR inh: 1; SARS 3CLpro inh: -14; PrPC surface inh: -1; DUSP3 inh: 52*; MazF activator: 1; Mtb hypoxia rep: -5

Results for N=c1c2c(ncn1CCN1CCOCC1)Oc1ccc3ccccc3c1C2c1ccccc1 (stereo unspecified) ?
PrP 5UTR inh: -7; SARS 3CLpro inh: -4; PrPC surface inh: 3; DUSP3 inh: 55*; MazF activator: 8; Mtb hypoxia rep: 11

Results for CCc1nc(N2CCN(C(=O)c3ccco3)CC2)c2oc3ccccc3c2n1 ?
PrP 5UTR inh: -8; SARS 3CLpro inh: 0; PrPC surface inh: 3; DUSP3 inh: 52*; MazF activator: 3; Mtb hypoxia rep: 10

Results for Cc1cc2cc(C(c3nnnn3Cc3ccco3)N3CCc4ccccc43)c(=O)[nH]c2cc1C (stereo unspecified) ?
PrP 5UTR inh: -14; SARS 3CLpro inh: 3; PrPC surface inh: 2; DUSP3 inh: -20; MazF activator: 79*; Mtb hypoxia rep: -6

How did Cc1sc2ncnc(N3CCC(C(=O)NNC(=O)c4ccccc4Cl)CC3)c2c1C do in these assays?
PrP 5UTR inh: -14; SARS 3CLpro inh: 0; PrPC surface inh: 4; DUSP3 inh: 53*; MazF activator: 7; Mtb hypoxia rep: 3

What do the screens show for `O=C1c2ccccc2C(Nc2ccc(S(=O)(=O)N3CCOCC3)cc2)N1c1ccccn1` (stereo unspecified)?
PrP 5UTR inh: -13; SARS 3CLpro inh: -3; PrPC surface inh: 6; DUSP3 inh: 0; MazF activator: 2; Mtb hypoxia rep: -2

What do the screens show for `Cc1ccc(-c2nc(Nc3ccc(O)cc3)c3ccccc3n2)cc1`?
PrP 5UTR inh: 2; SARS 3CLpro inh: 6; PrPC surface inh: 12; DUSP3 inh: 51*; MazF activator: 22; Mtb hypoxia rep: 18

How did O=C(NCCCNc1ccc(C(F)(F)F)cc1[N+](=O)[O-])c1ccc(F)cc1 do in these assays?
PrP 5UTR inh: -14; SARS 3CLpro inh: 1; PrPC surface inh: 3; DUSP3 inh: -5; MazF activator: 62*; Mtb hypoxia rep: 6
